# Compound activity: PubChem, National Center for Advancing Translational Sciences (NCATS)
# NPSR antag – neuropeptide S receptor (human) antagonism, cAMP; 220,000 compounds, 1% hits; Potency, µM (titrated, usually from 38.3 µM), without a hit: at the top dose activity change, negative = inhibition, actives largely listed as inhibitors; AID 1461; CHO-NPSR cells, cAMP TR-FRET, antagonist mode; note: potency is the fitted concentration of half-maximal effect; nearly all actives have a fitted effect of over 50% in size
# Coupling enz – coupling enzyme interference in Giardia aldolase counter-screen; coupling enzyme system counterscreen, AmpLite Red fluorescence; activity change, negative = inhibition, % at 58.2 µM, hits read low; 290,000 compounds, 0.67% hits; AID 2472; in the data active = activity change below about -30%
#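 Fluorescence at 525 nm excitation and 598 nm emission measured inhibition of the coupled detection system without aldolase. Compounds (at 57.5 uM final) were preincubated 10 min at room temperature with coupling enzyme reagent before a 20 min substrate/AmpLite Red step.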
# JMJD2E inh – inhibitors of human JMJD2E histone demethylase. JMJD2E catalytic domain, FDH-coupled NADH fluorescence (FDH is formaldehyde dehydrogenase). Potency, µM (series often up to 57.1 µM), without a hit: at the highest dose activity change, negative = inhibition, usual class: inhibitors. 230,000 compounds, 1.6% hits. AID 2147; active = well fitted inhibition curve with a large enough effect, not every such curve was filed as active; inconclusive = small, poorly fitted or top-dose-only effect, or another doubt; inactive = no such curve, though single readings can be large or run the other way;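 note: potency is the fitted concentration of half-maximal effect; 0% = wells with enzyme and -100% = buffer wells without enzyme; nearly all actives have a fitted effect of over 50% in size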
# Target sequence (B2RXH2 1-337 limits assumed): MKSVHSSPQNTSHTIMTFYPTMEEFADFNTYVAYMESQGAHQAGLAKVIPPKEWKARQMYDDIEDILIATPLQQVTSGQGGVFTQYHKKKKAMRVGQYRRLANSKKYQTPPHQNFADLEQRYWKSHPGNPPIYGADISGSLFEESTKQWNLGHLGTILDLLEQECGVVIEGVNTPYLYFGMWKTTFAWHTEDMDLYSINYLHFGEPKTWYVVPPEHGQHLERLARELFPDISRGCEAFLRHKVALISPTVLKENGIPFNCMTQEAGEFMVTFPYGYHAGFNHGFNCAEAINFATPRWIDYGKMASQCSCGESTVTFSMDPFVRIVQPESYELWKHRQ
# Sfp PPTase inh – inhibitors of Bacillus subtilis Sfp phosphopantetheinyl transferase. Q9F4F7. Biochemical Sfp PPTase activity, qHTS. Potency, µM, for the others: largest response in the series, negative = inhibition, actives largely listed as inhibitors. 310,000 compounds, 3.5% hits;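 note: the enzyme is Sfp with the accession as filed and its product quenches rhodamine fluorescence; potency is the fitted concentration of half-maximal effect; 0% = enzyme reaction without inhibitor and -100% = no enzyme wells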
#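 Step 1, compound plus 15 nM Sfp-PPTase, 15 min, room temperature. Step 2, add rhodamine-CoA (5 uM) and BHQ-2-YbbR (12.5 uM). Step 3, read 525/598 nm fluorescence at 0 and 30 min.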
# ALDH1A1 inh – blocks purified human ALDH1A1 activity. P00352. Purified ALDH1A1, NADH fluorescence, propionaldehyde substrate. Potency, µM (series often up to 75.3 µM), for inactives: at the highest dose activity, negative = inhibition, usual class: inhibitors. 220,000 compounds, 7.3% hits. AID 1030; active = well fitted inhibition curve with a large enough effect, not every such curve was filed as active; inconclusive = small, poorly fitted or top-dose-only effect, or another doubt; inactive = no such curve, though single readings can be large or run the other way;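 note: potency is the fitted concentration of half-maximal effect; plate controls were no enzyme wells and a reference inhibitor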
# GoLoco inh red – inhibitors of human Gai1-RGS12 GoLoco interaction (red fluorophore). P63096. Gai1:RGS12 GoLoco peptide FP, rhodamine, 10 min. Potency, µM (top dose mostly 61.6 µM), for the others: top-dose activity, negative = inhibition, actives largely listed as inhibitors. 230,000 compounds, 0.44% hits; active = well fitted inhibition curve with a large enough effect, not every such curve was filed as active; inactive = no such curve, though single readings can be large or run the other way; note: potency is the fitted concentration of half-maximal effect; nearly all actives have a fitted effect of over 30% in size
# Target sequence (P63096 whole entry, looked up): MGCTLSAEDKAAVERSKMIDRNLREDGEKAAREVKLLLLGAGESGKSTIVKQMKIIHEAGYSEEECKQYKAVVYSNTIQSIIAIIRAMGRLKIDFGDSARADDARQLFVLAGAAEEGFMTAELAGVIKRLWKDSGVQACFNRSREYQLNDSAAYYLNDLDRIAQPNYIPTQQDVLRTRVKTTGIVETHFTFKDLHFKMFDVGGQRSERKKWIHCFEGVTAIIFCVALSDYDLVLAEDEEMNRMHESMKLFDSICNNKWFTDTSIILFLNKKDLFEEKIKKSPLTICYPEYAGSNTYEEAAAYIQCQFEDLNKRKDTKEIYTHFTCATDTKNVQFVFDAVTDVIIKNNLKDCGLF
# Numbers without * were called inactive; ? = inconclusive; nt = no result shown; [ ] = remark or other dose. Hits are enriched below; roughly 8.5% of the tested compounds scored in any of these assays. Unless noted, calls come from the whole dose curve; as a rule, active = well fitted curve in the direction sought with a large enough effect; inconclusive = small, poorly fitted or top-dose-only effect, or another doubt; inactive = no such curve, though single readings can be large; an effect the other way counts as inactive or inconclusive. Unless noted, % is set by controls: 0 for no effect and ±100 for the full control effect.
SMILES,NPSR antag,Coupling enz,JMJD2E inh,Sfp PPTase inh,ALDH1A1 inh,GoLoco inh red
COc1ccc(C2NN=C(c3c[nH]c4ccccc34)C2O)cc1 (stereo unspecified),nt,-3.9,nt,56.2µM*,nt,nt
Cc1ccc(CNC(=O)Nc2ccccc2)cc1,-7.8%[46.1 µM],-0.5,-3.3%,6.0%,-0.9%,-8.3%
O=C1CCCCCN1Sc1ccccc1,1.5%[46.1 µM],-1.2,-8.6%,25.1µM*,-13.2%,nt
O=C(CSCc1ccc(Cl)cc1)NN=C1CCCCCC1,15.3%,0.6,6.6%,16.6%,14.1µM*,-3.8%
CCOC(=O)CN=C1CC(C)(C)CC2=C1Sc1ncnc(N(C)C)c1N2,-22.1%[46.1 µM],-47.4*,?,10µM*,?,12.3%
Cc1ccc(-c2nc3ncccn3c2Nc2ccc3c(c2)OCCO3)o1,-25.8%[46.1 µM],0.9,-8.9%,44.7µM*,?,4.7%
Cc1cnc(C(=O)Nc2ccc(F)cc2)cn1,0.5%[46.1 µM],-0.7,-1.1%,9.7%,31.6µM*,-14.9%
Cc1cccc(C)c1OCC(=O)NC1CC1,nt,nt,nt,50.1µM*,nt,nt
COc1ccc(/C=N/c2oc(C)c(C)c2C#N)c(OC)c1,4.6%,-7.2,?,-5.0%,12.6µM*,14.8%
Cc1cc(C)n(CCc2nc3c4ccccc4n(CC#N)c(=O)n3n2)n1,2.3%[46.1 µM],3.9,-4.9%,-1.1%,11.2µM*,9.1%
C=C1C(=O)[C@@]23[C@H](O)C[C@@H]4C(C)(C)CC[C@H](O)[C@@]4(C)[C@@H]2CC[C@@H]1[C@H]3O,-10.9%,6.2,1.9%,-5.3%,0.2%,8.6%
OCCC1CN(Cc2nc3c(s2)CCCC3)CCN1Cc1ccccc1 (stereo unspecified),6.8%,1.0,-8.4%,1.9%,nt,10.5%
CN(CCO)c1cc(Sc2nc3ccccc3s2)c2nonc2c1[N+](=O)[O-],-10.2%[46.1 µM],-7.4,-3.9%,25.1µM*,25.1µM*,-29.7%
O=C1CCCc2[nH]c(-c3ccccc3)nc21,-8.3%,3.9,3.7%,-2.0%,2.0%,-18.8%
COc1cc(C(=S)N2CCCCC2)ccc1O,0.6%[46.1 µM],-36.8*,2.1%,44.7µM*,?,6.1%
O=C(C1=C(O)C(=O)N(c2ncccn2)C1c1ccc(Cl)c(Cl)c1)c1ccco1 (stereo unspecified),-16.0%[46.1 µM],-0.7,?,56.2µM*,7.94µM*,172.1%
O=C(O)c1ccccc1NC(=O)C1C2C=CC(C2)C1C(=O)O (stereo unspecified),nt,0.0,nt,20µM*,nt,nt
COc1cc2c(cc1OC)CN(C(=S)Nc1ccc(C)cc1C)CC2,17.7%,1.0,2.8%,12.5%,17.6%,-2.1%
CCOC(=O)c1cnc2ccccc2c1NCc1ccco1,?,-0.3,?,44.7µM*,?,2.5%
C[N+]12CCCCC1C(COC(=O)c1ccc3c(c1)OCO3)CCC2 (stereo unspecified),0.3%[46.1 µM],4.4,22.4µM*,7.2%,?,-105.3%
Cc1ccc(N(C(=O)c2csnn2)C(C(=O)NC2CCCCC2)c2ccco2)cc1 (stereo unspecified),nt,1.6,nt,-0.8%,nt,nt
COC(=O)C1=C(C)N=C2SCCC(=O)N2C1c1ccc(OC(=O)c2ccco2)cc1 (stereo unspecified),2.5%,4.9,-24.9%,-10.5%,-6.4%,9.1%
CCOC(=O)N1CCC(NC(=O)C2CCN(C(=O)N3CC(C)Oc4ccccc43)CC2)CC1 (stereo unspecified),0.6%[46.1 µM],1.4,3.5%,9.4%,?,11.7%
Cc1cc(=O)[nH]c(SCC(=O)Nc2ccccc2C#N)c1C#N,-4.4%[46.1 µM],12.2,-14.6%,31.6µM*,?,-1.2%
COc1cc(CNC(=O)C2CCC(=O)N(C3CCCCCC3)C2)cc(OC)c1 (stereo unspecified),nt,0.0,nt,10.4%,nt,nt
SMILES,NPSR antag,Coupling enz,JMJD2E inh,Sfp PPTase inh,ALDH1A1 inh,GoLoco inh red
Oc1c(Br)cc(C=Nc2ccc3nc(-c4ccccc4)[nH]c3c2)c(O)c1Br,10µM*,-24.7,3.8%,56.2µM*,?,62.5%
C=CCN1C(=O)/C(=C\c2ccco2)C(C(=O)OC)=C1C,-7.0%,-25.5,3.4%,20µM*,6.8%,-28.2%
CCCn1c(N2CCN(CC(=O)Nc3ccc4c(c3)OCCO4)CC2)nc2ccccc21,-5.9%[46.1 µM],-0.2,-9.9%,-4.1%,25.1µM*,3.8%
CC(C)c1nnc(NC(=O)CS(=O)(=O)Cc2ccccc2)s1,0.7%,-0.2,-0.7%,-27.4%,7.94µM*,-0.1%
Cc1nonc1C1CCCN1Cc1cn[nH]c1-c1ccc2c(c1)OCO2 (stereo unspecified),18.2%,-1.8,4.4%,-3.1%,15.8µM*,1.1%
NC1(C(=O)O)CC1,-13.1%[46.1 µM],-1.3,?,56.2µM*,8.5%,2.1%
CCOc1ccccc1C(=O)Nc1nncs1,-3.0%[46.1 µM],0.0,2.2%,11.6%,-5.3%,4.8%
C=CCOC(=O)C(=O)/C=C/c1csc2ccccc12,8.2%,-2.8,-28.5%,39.8µM*,10µM*,13.7%
O=C(Cn1ncc2c1-c1ccccc1OC2)N1CCc2ccccc21,-10.2%,2.5,-8.2%,14.5%,0.0%,4.9%
NC(=O)CC(NC(=O)c1cccc(Br)c1)c1ccc(NCCN2CCOCC2)c([N+](=O)[O-])c1 (stereo unspecified),11.7%,1.4,-13.0%,15.7%,nt,0.5%
CCOC(=O)C1(C)/C(=N/Nc2ccccc2)C(=O)C(=O)N1c1ccccc1 (stereo unspecified),-15.9%[46.1 µM],1.7,-3.5%,13.6%,?,-1.5%
COc1ccc(/C=C2\SC(=S)N(CC3CCCO3)C2=O)cc1 (stereo unspecified),-0.8%,-3.3,-4.5%,-4.2%,nt,59.1%
Cc1ccc(S(C)(=O)=N/C=C2\C(=O)c3sccc3N(C)S2(=O)=O)cc1 (stereo unspecified),-1.8%,-1.0,30.1%,12.5%,nt,7.8%
COc1cc(OC)cc(C(=O)N2CCC(C(=O)NCCc3ccccc3)CC2)c1,nt,-6.7,nt,-1.6%,nt,nt
Cc1ccc(S(=O)(=O)Nc2ccccc2C(O)c2ccccc2)cc1 (stereo unspecified),nt,-11.8,nt,8.2%,nt,nt
